Sampled rows, rich in hits. Any-hit rate of the full collection: about 9.3%.
ELG1 repair inh: blocks ELG1-dependent DNA repair in HEK293T cells. 330,000 tested, 2.3% active. Potency, µM (highest dose often 46.1 µM), for inactives: at the top dose activity change, negative = inhibition, usual class: inhibitors. AID 504467. HEK293T ELG1-luciferase reporter, luminescence, 16 h; DNA damage induced by 5-fluorouridine; further: on the % scale 0 is the no-effect control and ±100 the full control effect; nearly all actives have a fitted effect of over 55% in size
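HEK293T cells expressing luciferase-tagged ELG1 (2,000/well) received 5-Fluorouridine plus compound or DMSO for 16 hr at 37 °C. Luciferase was read by ONE-Glo luminescence after 30 min at room temperature.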
ELG1 genotoxic: inducers of genotoxicity in HEK293T ELG1-luciferase cells. HEK293T ELG1-luciferase reporter, luminescence, 16 h. Potency, µM (doses to about 46 µM), for the others: at the highest dose activity change, positive = activation, hits mostly activators. 330,000 tested, 1.3% active; further: % of control where 0% means no effect; nearly all actives have a fitted effect of over 60% in size
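Reporter readout depends on ELG1 protein level, which increases with genetic stress. After 16 hr compound exposure at 37 °C, luciferase activity was quantified using ONE-Glo.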
SMN2 splice enh: SMN2 splice variant enhancement. AID 1458. 210,000 tested, 2.8% active. HEK293 SMN2-luciferase splicing reporter, luminescence, 30-36 h. Potency, µM (titrated, usually from 46.1 µM), for the others: top-dose activity change, positive = activation, most hits filed as activators; further: % of control where 0% means no effect; nearly all actives have a fitted effect of over 55% in size
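HEK293 cells carry an SMN2 minigene-luciferase reporter in which exon 7 inclusion puts luciferase in frame. Cells were seeded at 2000 cells/well, attached for 10-12 hours, then exposed to compounds for 30-36 hours at 37C before ONE-Glo luminescence.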
NPC1 prom act: activates the NPC1 promoter. 320,000 tested, 2.4% active. Potency, µM (top dose mostly 9.22 µM), without a hit: top-dose activation, hits mostly activators. Huh7 NPC1 promoter luciferase reporter, 24 h. AID 485313; further: % of control where 0% means no effect; nearly all actives have a fitted effect of over 60% in size
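Luciferase expression driven by the NPC1 promoter was measured in stably transfected Huh7 cells after a 24 h compound incubation, using a luciferase reagent and a luminescence read.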
Rab9 prom act: activates the Rab9 promoter. Huh7 Rab9 promoter-luciferase reporter, luminescence, 24 h. Potency, µM (titrated, usually from 9.22 µM), for the others: top-dose activation, negative = inhibition, hits mostly activators. 320,000 tested, 2.8% active; further: % of control where 0% means no effect; nearly all actives have a fitted effect of over 60% in size
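Luminescence from Amplite-detected luciferase (10 minutes, ambient) reports Rab9 promoter activation. Before that, stable Rab9-luciferase Huh7 cells (1500/well, reduced-serum OP-MEM I plus 10% FBS) were exposed to compound for 24 hours at 37C.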
FLuc modulator: firefly luciferase modulation, counter-screen for miR-21 project | P08659 | purified FLuc, Km substrates, luminescence inhibition | Potency, µM (highest dose often 57.5 µM), inactives show at the highest dose activity change, negative = inhibition, usual class: inhibitors | 360,000 tested, 6.9% active | AID 588342;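 further: plate controls were vehicle for no effect and reference inhibitor for full effect; nearly all actives have a fitted effect of over 55% in size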
Target sequence (P08659 whole entry, looked up): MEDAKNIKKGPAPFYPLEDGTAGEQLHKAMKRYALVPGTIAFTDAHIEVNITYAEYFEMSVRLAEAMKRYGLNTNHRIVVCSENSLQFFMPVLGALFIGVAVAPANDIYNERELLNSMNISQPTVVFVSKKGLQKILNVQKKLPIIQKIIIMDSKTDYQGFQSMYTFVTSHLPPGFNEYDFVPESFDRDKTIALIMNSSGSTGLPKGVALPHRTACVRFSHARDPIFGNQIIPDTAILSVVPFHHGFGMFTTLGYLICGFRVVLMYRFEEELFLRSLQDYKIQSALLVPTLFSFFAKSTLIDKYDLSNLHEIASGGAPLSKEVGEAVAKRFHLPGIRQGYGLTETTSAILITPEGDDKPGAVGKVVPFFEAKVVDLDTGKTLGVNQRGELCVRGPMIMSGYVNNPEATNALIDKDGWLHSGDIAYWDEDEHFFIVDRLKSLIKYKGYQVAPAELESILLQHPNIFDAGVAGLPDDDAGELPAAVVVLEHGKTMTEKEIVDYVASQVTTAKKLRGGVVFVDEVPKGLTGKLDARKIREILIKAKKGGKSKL
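Biochemical qHTS of compounds, final roughly 60 µM downward over six points, against 10 nM purified firefly luciferase using Km concentrations of substrates (10 uM D-luciferin, 10 uM ATP) in Tris acetate pH 7.5 buffer; luminescence output.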
* hit, by the source's call; ? = inconclusive; . = not tested or not shown. The call rests on the fitted dose curve; in most records, active means well fitted curve in the direction sought with a large enough effect; inconclusive means small, poorly fitted or top-dose-only effect, or another doubt; inactive means no such curve, though single readings can be large; an effect the other way counts as inactive or inconclusive. Potency means the concentration at half of the fitted maximal effect.

SMILES	ELG1 repair inh	ELG1 genotoxic	SMN2 splice enh	NPC1 prom act	Rab9 prom act	FLuc modulator
Nc1c(-c2ccc(Cl)cc2)cnn1-c1ccccc1	?	6.51µM*	.	2.24µM*	0.891µM*	4.78µM*
O=c1oc2cc(O)ccc2cc1-c1nc(-c2ccc(Cl)c(Cl)c2)cs1	.	.	.	.	.	-3.7%
Cc1ccc(-c2nc3scc(CCNC(=O)Cc4ccc(Cl)cc4)n3n2)cc1	.	.	.	.	.	3.9%
CCC(=O)N1CCN(c2ccc(NC(=O)c3cc4ccccc4o3)cc2Cl)CC1	5.8µM*	-60.4%	-109.4%	1.1%	-5.5%	?
Cn1c2ccccc2c(=O)c2ccc(-c3ccc4c(c3)OCO4)cc21	?	?	.	1.26µM*	1.12µM*	3.01µM*
CC(c1nnc(SCC(=O)Nc2cc([N+](=O)[O-])ccc2F)n1Cc1ccccc1)N(C)C (stereo unspecified)	4.1%	1.3%	.	-3.9%	-6.4%	-2.4%
Cc1ccccc1NC(=O)c1cc(C(=O)c2cc(Cl)ccc2O)cn(-c2ccccc2C)c1=O	20.6µM*	-6.3%	-56.9%	-1.2%	-0.5%	?
CCOC(=O)N1CCN(C(=O)CSc2ccc(-c3ccc(OC)cc3)nn2)CC1	11.0%	0.0%	-16.4%	0.8%	-6.0%	10.7µM*
CC1(N(O)/C=C2\C=CC=CC2=O)CCCCC1=O (stereo unspecified)	-3.7%	-0.3%	.	-4.8%	2.7%	0.9%
Clc1ccc(-n2cccc2CN2CCc3c([nH]c4ccccc34)C2c2ccccn2)nc1 (stereo unspecified)	-5.2%	-5.5%	.	-3.0%	-2.8%	-9.8%
CCOC(=O)c1ccc(NC(=O)C2Cc3ccccc3CN2S(=O)(=O)c2ccc(Cl)cc2)cc1 (stereo unspecified)	.	.	-27.5%	.	.	2.3%
CCc1ccc(NC(=O)C(=O)NNC(=O)c2cccc(OC)c2)cc1	-0.8%	-0.1%	.	-0.7%	2.8%	?
COc1ccc(CCNC2=C(Cl)C(=O)N(CCc3ccc(OC)c(OC)c3)C2=O)cc1OC	13µM*	-10.5%	-52.2%	-0.6%	2.4%	-1.0%
Cc1ccn2c(NC3CCCC3)c(-c3ccncc3)nc2c1	-6.2%	0.9%	-41.4%	4.5%	-0.6%	-2.9%
COc1cc(Cl)ccc1OCc1cc(C(=O)N2C[C@@H]3CCC[C@H]2C3)no1	?	2.91µM*	.	3.16µM*	3.98µM*	9.53µM*
COc1ccccc1OCC(=O)Nc1ccc2c(c1)C(=O)N(CC1CCCO1)C2=O (stereo unspecified)	-3.7%	-5.3%	0.4%	-1.0%	-4.2%	-4.6%
COc1ccc2c(Cl)c(C(=O)N/N=C/c3cccnc3)sc2c1	-14.1%	-3.4%	.	-1.2%	-0.6%	?
COc1ccc(-c2noc(C3CCCN(C(=O)c4cccc(F)c4)C3)n2)cc1 (stereo unspecified)	-28.2%	-7.7%	.	-3.8%	-1.8%	-9.4%
CCCCSc1ncc(C(=O)OCC)c(N)n1	?	?	5.01µM*	?	3.16µM*	3.79µM*
Cc1cc(N2CCOCC2)nc2ccc(NC(=O)CCC(=O)N3CCN(c4ccccc4)CC3)cc12	?	8.6%	.	?	29.8%	12µM*
Cn1nnnc1Sc1ncnc2scc(-c3ccc(-c4ccccc4)cc3)c12	?	-8.5%	.	.	.	.
Cc1ccc(CSC2=Nc3ccccc3C3=NC(CC(=O)NCc4ccco4)C(=O)N23)cc1 (stereo unspecified)	?	5.6%	11.2µM*	9.1%	-4.1%	?
O=C(c1cc2ccccc2oc1=O)N(Cc1ccccc1F)C1CCS(=O)(=O)C1 (stereo unspecified)	?	?	.	24.2%	?	16.9µM*
O=C(O)c1c(-c2ccccc2)oc2ccc(OCc3c(F)cccc3Cl)cc12	.	.	-3.0%	.	.	?
Cn1c(N)c(C(=O)Nc2cccc(Cl)c2)c(=O)n(C)c1=O	0.0%	7.9%	.	2.2%	6.3%	5.36µM*
SMILES	ELG1 repair inh	ELG1 genotoxic	SMN2 splice enh	NPC1 prom act	Rab9 prom act	FLuc modulator
C=CCOC(=O)Cn1cnc2c(sc3nc(C)cc(C)c32)c1=O	2.9%	?	.	?	?	10.7µM*
CCOC(=O)c1ccccc1NC(=O)c1c(C)oc2ncnc(N3CCOCC3)c12	.	.	.	.	.	-13.7%
O=C(NCC1CCCO1)c1ccccc1-c1nc(-c2ccccc2F)no1 (stereo unspecified)	6.7%	0.7%	.	2.7%	-3.1%	?
CCOC(=O)c1sc2nc(C)nc(NCCc3ccccn3)c2c1C	20.6µM*	-14.3%	-20.6%	-1.7%	-5.1%	-7.5%
Cn1c(SCc2ccccc2Cl)nnc1-c1cnccn1	?	11.2µM*	?	?	?	?
CC(C)Oc1ccc(-c2cc(C(=O)NCCN3CCOCC3)c3ccccc3n2)cc1	?	5.6%	29.0%	?	25.1%	1.51µM*
COc1ccc([N+](=O)[O-])cc1-n1cnnn1	-0.4%	0.4%	.	-5.6%	-3.5%	-1.4%
Cc1c(C)c2ccc(OCc3ccc(C(=O)O)o3)c(C)c2oc1=O	?	?	68.4%	-5.2%	-4.1%	10.7µM*
COc1ccc(/C=C(/NC(=O)c2ccccc2)c2nc3ccccc3[nH]2)cc1OC	-12.6%	-4.4%	8.4%	5.0%	-8.5%	-17.9%
Clc1ccc(-c2nnc3ccccn23)cc1	15.4%	4.8%	9.7%	1.1%	-1.8%	-1.5%
Cc1cc(C(=O)COc2ccc(Cl)cc2Br)c(C)n1C	0.0%	10.5%	7.2%	28.0%	?	21.3µM*
O=C(NCCc1ccccc1)c1ccc(Cn2c(SCc3cccc(F)c3)nc3cccnc32)cc1	.	.	.	4.9%	-2.2%	-10.2%
O=C(Nc1ccc2nc(-c3cccnc3)[nH]c2c1)c1ccccc1F	-7.9%	8.2%	0.2%	1.3%	8.1%	15.1µM*
Clc1ccc(-c2nnc(-c3ccc(Br)o3)o2)c(Cl)c1	?	9.2µM*	?	1.58µM*	?	3.01µM*
Cc1ccc(C(=O)NNC(=O)c2ccncc2)cc1S(=O)(=O)N1CCOCC1	24.4%	0.9%	.	0.0%	-2.8%	-3.0%
Cc1cc(C)c(C)c(S(=O)(=O)NCC(=O)Nc2ccc(F)cc2)c1C	?	-14.3%	.	4.4%	-0.1%	0.9%
CS(=O)(=O)c1ccc2nc(NC(=O)CN3C(=O)C4CC=CCC4C3=O)sc2c1 (stereo unspecified)	-8.2%	-2.5%	8.6%	-5.6%	0.2%	?
COc1cccc(-c2noc(-c3ccoc3C)n2)c1	?	?	.	?	2.51µM*	6.75µM*
O=C(CCCCCn1c(SCc2ccncc2)nc2ccccc2c1=O)NCc1ccco1	18.4µM*	0.4%	22.0%	-3.7%	-0.2%	2.8%
CC(C)(C)C1CCc2c(C(=O)NNC(=O)/C=C/C(=O)O)csc2C1 (stereo unspecified)	2.1%	-0.9%	4.3%	-0.8%	6.0%	23.9µM*
CCC(C)NC(=O)C1CCN(S(=O)(=O)c2cccc3nonc23)CC1 (stereo unspecified)	10.7%	-0.2%	.	-0.2%	-1.3%	7.0%
COc1ccc(-n2nnnc2SCC(=O)c2ccc3c(c2)OCCO3)c(OC)c1	-9.2%	-0.1%	-45.9%	-0.7%	-2.3%	?
CC(=O)N1CCOc2cc(S(=O)(=O)N(C)Cc3ccccc3)c(Cl)cc21	.	.	.	.	.	-5.0%
C=CCn1c(SCC(=O)NCC)nnc1-c1cc2c(s1)CCC(CC)C2 (stereo unspecified)	?	?	?	5.0%	22.2%	12µM*

Source: PubChem
